Bioassay records (PubChem)
Rows were chosen to be rich in hits. Some 7.2% of all compounds tested hit in one or more screens of this group.
VLA-4 inh – inhibition in a human VLA-4 binding assay; P13612; VLA-4 expressing cells, ligand binding flow cytometry; inhibition, % (about 7 µM as worked out from the volumes in the protocol); 0.2% of 330,000 active; in the data active means inhibition above about 50%
Target sequence (P13612 whole entry, looked up): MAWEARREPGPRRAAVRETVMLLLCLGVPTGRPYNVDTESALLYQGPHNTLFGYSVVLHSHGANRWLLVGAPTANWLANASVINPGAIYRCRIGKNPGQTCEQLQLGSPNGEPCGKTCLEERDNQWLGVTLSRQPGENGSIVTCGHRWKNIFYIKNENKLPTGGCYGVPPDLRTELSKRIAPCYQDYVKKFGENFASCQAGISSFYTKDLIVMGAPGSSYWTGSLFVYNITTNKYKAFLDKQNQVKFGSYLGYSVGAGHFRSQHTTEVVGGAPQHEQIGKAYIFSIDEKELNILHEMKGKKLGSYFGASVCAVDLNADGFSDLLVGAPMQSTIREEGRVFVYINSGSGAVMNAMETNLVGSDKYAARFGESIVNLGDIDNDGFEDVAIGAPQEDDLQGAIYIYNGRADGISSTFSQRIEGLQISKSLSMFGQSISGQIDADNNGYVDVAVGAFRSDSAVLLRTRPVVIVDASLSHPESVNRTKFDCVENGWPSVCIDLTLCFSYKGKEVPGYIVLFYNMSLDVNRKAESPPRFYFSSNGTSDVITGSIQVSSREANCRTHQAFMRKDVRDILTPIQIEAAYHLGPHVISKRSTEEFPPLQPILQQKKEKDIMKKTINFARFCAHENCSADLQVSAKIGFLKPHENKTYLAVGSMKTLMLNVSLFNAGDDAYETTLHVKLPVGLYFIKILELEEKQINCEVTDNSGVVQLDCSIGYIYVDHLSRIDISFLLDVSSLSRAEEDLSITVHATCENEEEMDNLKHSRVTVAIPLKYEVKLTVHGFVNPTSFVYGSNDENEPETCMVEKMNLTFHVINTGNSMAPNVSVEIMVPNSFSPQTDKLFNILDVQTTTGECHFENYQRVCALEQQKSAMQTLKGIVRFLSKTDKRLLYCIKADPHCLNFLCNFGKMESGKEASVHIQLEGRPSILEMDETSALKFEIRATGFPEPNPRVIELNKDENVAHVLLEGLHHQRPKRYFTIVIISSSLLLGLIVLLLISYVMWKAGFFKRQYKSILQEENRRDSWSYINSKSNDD
ALR inh – human ALR oxidase inhibition via reduced H2O2; inhibition, % (no concentration beside the values); purified ALR, DTT oxidation, H2O2 HRP-luminol luminescence; 3.8% of 290,000 active; P55789;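 active means mean replicate inhibition above about 79%, with every replicate also reaching it, limit read from the data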
Efflux pump inh – inhibitors of Candida antifungal efflux pumps expressed in yeast; S. cerevisiae Candida pump triplex, Nile Red efflux; inhibition, % at 10 µM; 0.44% of 330,000 active;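 active means plate passing quality check with inhibition over a set limit, or well fluorescence over plate mean plus 4 SD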;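 further: Nile Red retained in pooled yeast measured as flow cytometry median fluorescence; 0% = buffer negative control and 100% = Enniatin B positive control; higher means more Nile Red kept so more efflux inhibition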
AHR activator – activators of human aryl hydrocarbon receptor | AHR-responsive luciferase reporter cells, luminescence | activation, % at 5 µM | 2.5% of 320,000 active; in the data active means activation above about 47%;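 further: 0% = vehicle wells and 100% = reference agonist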
A1 inh – inhibitors of the anti-apoptotic protein A1, read as caspase activation; MEF A1-2A-BIM cells, Caspase-Glo 3/7 luminescence, 3 h; percent of clofoctol response, vehicle zero; 0.066% of 330,000 active; caspase activation, % (no concentration beside the values);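 active means over half of replicate activation scores above 10%, or exactly half above 10 with the replicate mean above 10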
SUMO Mot1 rescue – SUMOylation pathway inhibition by Mot1-301 growth rescue; 1% of 320,000 active; AID 2716; growth rescue, % at 18.8 µM; S. cerevisiae Mot1-301 growth rescue, ATP luminescence, 38.5C; percent above DMSO median, 100 means doubled;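 active means every valid replicate shows activation above 250% relative to neutral control wells; inactive means the rest, any valid replicate at or below 250%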;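 further: OY570 slx delta 5 strain wells were the positive control but not used for scaling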
* marks the source's active call; other numbers are inactive results; x = no result given.

SMILES | VLA-4 inh | ALR inh | Efflux pump inh | AHR activator | A1 inh | SUMO Mot1 rescue
S=C(NCCc1ccccc1)Nc1ccc(Nc2ccccc2)cc1 | -7 | 98* | 0 | 1 | 0 | 0
O=S(=O)(Nc1ncnc2sc3c(c12)CCC3)c1ccc(Cl)s1 | -10 | 12 | 0 | 48* | 1 | -9
Cc1cccc2cc(CN(Cc3ccccc3)C(=O)c3cccc(F)c3)c(Cl)nc12 | 0 | 0 | 0 | 0 | 0 | -4
O=C(C1CCC(Cn2c(=S)[nH]c3ccccc3c2=O)CC1)N1CCOCC1 (stereo not given) | -2 | 83* | 0 | -2 | -1 | -1
COc1ccc(NC(=O)c2c(NC(=O)CNCc3ccco3)sc3c2CCC3)c(OC)c1 | 17 | -13 | 0 | 6 | 0 | -6
CCOC(=O)c1c(N)sc(-c2ccccc2)c1C | 7 | 99* | 0 | 0 | 0 | 117
CC1=NNC(=O)/C1=C\c1cn(-c2ccccc2)nc1-c1cccs1 | 22 | -1 | 0 | 2 | 16* | -11
COc1ccccc1/C=C/C(=O)OCC(=O)N1c2ccccc2CC1C (stereo not given) | 9 | -5 | 0 | 3 | 0 | -3
O=C(O)COc1ccccc1/C=N/NC(=O)c1cc(-c2ccccc2)nc2ccccc12 | 3 | 30 | 0 | 16 | -1 | x
COC(=O)/C=C/c1cc(F)ccc1S(=O)(=O)NC(C)(C)C | -9 | -9 | 0 | 4 | 2 | 121
COc1cccc(CN(C)C(=O)c2ccccc2SCC(=O)N2CCCC2)c1 | -1 | -1 | 0 | 0 | 0 | 16
CCOC(=O)c1sc(=NC(=O)c2cccs2)n(C)c1C | 4 | x | 0 | 38 | -7 | -13
O=C(NCc1nc2ccccc2[nH]1)c1cccc(S(=O)(=O)N2CCCC2)c1 | 20 | -11 | 0 | 4 | 0 | 4
NCCCn1c(C(=O)c2cc(Cl)c(N)c(Cl)c2)c2ccc(C(F)(F)F)cc2[n+]1[O-] | 5 | 29 | 0 | 57* | 1 | -8
CC(=O)[C@H]1[C@@H]2C(=O)N(c3cccc(Cl)c3)C(=O)[C@@H]2[C@H]2c3ccccc3C=CN21 | -23 | -17 | 0 | 39 | 0 | 10
COc1cc(CNCCSc2nnnn2C)cc(Br)c1OCc1ccccc1 | -13 | 5 | 0 | 6 | 1 | 78
O=C(c1ccco1)n1nc(-c2ccccc2)nc1NCc1ccco1 | 0 | 78* | 0 | -2 | 0 | 9
Cc1ccc2c(C)nc(N/C(N)=N/S(=O)(=O)c3ccc([N+](=O)[O-])cc3)nc2c1 | -14 | -8 | -1 | -13 | 0 | x
O=C(O)c1ccc(N/N=C/c2cn(Cc3ccc(F)cc3)c3ccccc23)cc1 | -7 | 99* | 0 | -6 | -1 | -10
Cc1cc(C)n(-c2cc(O)c(-n3nc(C)cc3C)cc2O)n1 | 16 | 89* | 0 | 1 | -1 | 230
COc1cc(/C=N/NS(=O)(=O)c2ccc(C)c([N+](=O)[O-])c2)ccc1O | -2 | 99* | 0 | 4 | 0 | 16
O=C(CNc1ccccc1)c1ccc([N+](=O)[O-])cc1 | -8 | -10 | 0 | 63* | 0 | -13
CC(=NCCc1ccccc1)C1=C(O)CSC1=O | -3 | -2 | 0 | 49* | -1 | -6
CCN(CC)C(=O)CSc1nc2ccc(NC(=O)CSc3nccn3C)cc2s1 | 16 | 99* | 0 | 10 | 0 | -1
CCCCN(C(=O)c1cnccn1)c1c(N)n(CCC)c(=O)[nH]c1=O | -17 | -1 | 0 | 0 | 0 | 21
SMILES | VLA-4 inh | ALR inh | Efflux pump inh | AHR activator | A1 inh | SUMO Mot1 rescue
COc1cc(NC(=O)c2ccccc2)c(OC)cc1Cl | 3 | -9 | 0 | 69* | 1 | -27
CCC(C)[C@H](NC(=O)NCc1ccccn1)C(=O)OC (stereo not given in full) | 2 | -4 | 0 | 1 | -1 | -6
COc1ccc(CNC(=O)COC(=O)c2cccc(S(=O)(=O)N3CCOCC3)c2)cc1 | -6 | 0 | 0 | 2 | 0 | -1
COc1cc(C(=O)NCC(c2ccco2)N2CCc3ccccc32)cc(OC)c1OC (stereo not given) | 9 | 93* | 0 | 18 | 0 | -24
CC(=O)c1c(C)[nH]c(C(=O)COC(=O)c2cc(C)oc2C)c1C | 12 | x | 0 | 1 | 2 | 5
CC(=O)c1cccc(NC(=O)Nc2nc(C)cc(C)n2)c1 | -1 | 4 | 0 | 30 | -2 | -5
CNC(=O)NNC(=O)c1csc(Cc2c(Cl)sc3ccc(Cl)cc23)n1 | 3 | 22 | 0 | 47* | 1 | -2
COC(=O)c1ccc(/C=N/Nc2nc(-c3ccccc3)cs2)cc1 | -6 | 70 | 0 | 50* | 0 | 0
COc1ccc(CNC(=O)Nc2cccs2)cc1OC | -9 | 5 | 0 | 2 | 0 | 3
COc1ccc(S(=O)(=O)N2CCN(C(=S)NC3CCCCC3)CC2)cc1 | 7 | -8 | 0 | 0 | 1 | -9
CCOc1ccccc1NC(=O)COC(=O)C(CC(C)C)N1C(=O)C2CC=CCC2C1=O (stereo not given) | -9 | -16 | 0 | 2 | 0 | 11
Cn1cc(C(=O)N2CCN(C(=O)c3ccco3)CC2)c2c3ccccc3n(C)c2c1=O | 14 | -1 | 0 | -3 | 0 | 8
O=c1[nH]c2ccc(S(=O)(=O)Nc3ccc(Cl)cc3)cc2[nH]1 | -7 | -1 | 0 | 1 | 0 | 14
COc1ccc(C(CNC(=O)C(C)Oc2ccc(Br)cc2)N2CCOCC2)cc1 (stereo not given) | -1 | 1 | 0 | 49* | 1 | -17
N/C(=N\OC(=O)c1cccc([N+](=O)[O-])c1)c1ccccn1 | 4 | 7 | 0 | 68* | -5 | -12
CN(C(=O)COC(=O)c1ccc2c(c1)OCCO2)c1ccccc1 | 4 | 34 | 0 | 0 | 1 | 21
O=C1c2ccccc2C(=O)N1CCCOc1ccccc1 | 1 | 2 | 0 | 66* | 0 | 3
CCN1CCN(c2ccc(NC(=O)COc3ccc([N+](=O)[O-])cc3)cc2)CC1 | -1 | -2 | 0 | 0 | 2 | 33
COC(=O)c1nc(N)sc1-c1ccc(Cl)c(Cl)c1 | -4 | -2 | 0 | 5 | -1 | 10
CN(C)/C=C/c1onc(-c2c(Cl)cccc2Cl)c1C#N | -12 | -8 | 0 | 0 | 1 | 32
CCc1ccc(NC(=O)C(C)OC(=O)C2CCC(=O)N2)cc1 (stereo not given) | -6 | -6 | 0 | 0 | 1 | -20
O=C1Nc2c(ccc(Cl)c2Cl)C(=O)C1(F)c1ccccc1 (stereo not given) | -1 | -4 | 0 | 92* | -1 | 3
Cc1sc2ncnc(SCc3ccco3)c2c1C | -4 | 91* | 0 | 3 | 1 | 0
Cc1nc(SCc2ccccc2F)c2oc3ccccc3c2n1 | 20 | -2 | 0 | 1 | -1 | -14
